From PubChem
ANO1 activ: TMEM16A chloride channel activators or potentiators, primary screen, cell-based, HTS | Anoctamin-1 (Mus musculus), Q8BHY3 | HEK293 TMEM16A/YFP-H148Q/I152L, iodide quench fluorescence; stronger effect = lower value | B-score at 10 µM | 0.3% of 340,000 active;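 active = fluorescence-ratio B-score plate-corrected deviation score at least 3 library SD below zero, with starting fluorescence score within 5 deviations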;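 note: channel opened by trigger with iodide after compound preincubation; score built on the fluorescence ratio of max minus min over baseline; more negative score means more quench and so TMEM16A activation or potentiation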
CHT inh: inhibitors of human choline transporter CHT; B-score at 10 µM; CHT-expressing cells, membrane potential dye, choline response; stronger effect = lower value; 0.86% of 310,000 active; High affinity choline transporter 1 (Homo sapiens), Q9GZV3;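 active = B-score over 3 SD under the library average, and starting fluorescence ratio not unusually high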;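 note: choline stimulus applied at its EC90 after an EC20 pre-addition; B-score computed on integrated fluorescence ratio after choline addition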
Target sequence (Q9GZV3 whole entry, looked up): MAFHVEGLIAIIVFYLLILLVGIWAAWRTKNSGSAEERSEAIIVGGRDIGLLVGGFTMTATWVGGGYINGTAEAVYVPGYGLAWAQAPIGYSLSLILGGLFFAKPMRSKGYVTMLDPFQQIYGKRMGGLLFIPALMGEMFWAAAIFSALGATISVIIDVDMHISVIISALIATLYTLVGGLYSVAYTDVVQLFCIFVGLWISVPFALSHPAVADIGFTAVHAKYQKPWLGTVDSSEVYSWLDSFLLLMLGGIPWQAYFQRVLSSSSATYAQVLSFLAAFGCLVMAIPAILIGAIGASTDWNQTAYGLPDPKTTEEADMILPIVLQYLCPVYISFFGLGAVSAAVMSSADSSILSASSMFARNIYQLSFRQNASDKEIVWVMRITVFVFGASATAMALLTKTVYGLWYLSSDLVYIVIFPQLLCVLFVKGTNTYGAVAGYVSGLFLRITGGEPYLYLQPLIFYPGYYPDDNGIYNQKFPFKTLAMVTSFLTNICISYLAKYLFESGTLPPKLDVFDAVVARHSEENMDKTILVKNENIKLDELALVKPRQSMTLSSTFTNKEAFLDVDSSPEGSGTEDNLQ
HDAC3 inhib: HDAC3 deacetylase inhibitors, primary screen, biochemical, fluorescence, cell-free homogeneous; recombinant HDAC3, fluorogenic peptide/trypsin coupled; Histone deacetylase 3 (Homo sapiens), O15379; inhibition, % at 8.3 µM; AID 2718, 2010; 0.15% of 320,000 active; in the data active = inhibition above about 26%, passing the limit was not always enough
PHOSPHO1 block: PubChem AID 1565; Phosphoethanolamine/phosphocholine phosphatase (Homo sapiens), Q8TCT1; recombinant PHOSPHO1, absorbance phosphatase assay; inhibition, % at 13.3 µM; 1.1% of 290,000 active; in the data active = inhibition above about 60%
ANO1 block: TMEM16A chloride channel inhibitors, primary screen, cell-based, HTS; HEK293 TMEM16A/YFP iodide influx fluorescence, ionomycin; Anoctamin-1 (Mus musculus), Q8BHY3; normalized B-score (activity score, 25-100; higher = stronger inhibition) at 10 µM; 1.2% of 310,000 active;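 active = ratio plate-corrected score three or more library SD toward inhibition, starting fluorescence score within five deviations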;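 note: score derived from kinetic fluorescence span divided by baseline fluorescence per well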
CHT PAM: CHT positive allosteric modulators, primary screen, cell-based, membrane potential dye, choline EC20; AID 488977, 2010; B-score at 10 µM; High affinity choline transporter 1 (Homo sapiens), Q9GZV3; CHT-expressing cells; stronger effect = higher value; LV-AA mutant CHT in HEK293 cells; 0.49% of 310,000 active;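 active = initial fluorescence not abnormally high and integrated response B-score, plate-corrected, over 3 SD above library mean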
CHT activ conf: CHT activators, confirmation, cell-based, membrane potential dye, duplicate; shares compounds with CHT PAM; CHT-expressing cells, membrane potential dye fluorescence (FDSS); % of choline EC20–EC90 response window; HEK293 expressing CHT LV-AA mutant; choline added at its EC20; activation, % at 10 µM; 91% of 2,500 active;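 active = primary screen active, with duplicate mean activation above negative control mean plus 3 SD, cut at about 11% in these data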
HEK293 MP dye: membrane potential response in parental HEK293 cells, counter-screen for CHT activator project, cell-based, membrane potential dye; shares compounds with CHT PAM; membrane potential dye fluorescence (FDSS); measured after EC20 choline addition; ratio readout change at 10 µM, hits read low; 62% of 2,500 active; AID 623908, 2012;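 active = duplicate-averaged ratio beyond 3 SD from buffer wells, up or down, though filed actives are nearly all decreases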
The depositor's hits bear a star; i = inactive; . = no result given. Shown are actives, neighbours in structure and some others; about 3.2% of the full set was active somewhere.

SMILES	ANO1 activ	CHT inh	HDAC3 inhib	PHOSPHO1 block	ANO1 block	CHT PAM	CHT activ conf	HEK293 MP dye
COc1ccc(-c2c[n+]3c(n2-c2ccc(C)cc2)CCCCC3)cc1	i	i	-5	-27	25*	12*	13*	i
CSc1cccc(NC(=O)CN(C2CCCCC2)S(C)(=O)=O)c1	i	i	6	15	i	8.9*	42*	i
CCN(CC)CCCNC(=O)c1cc2c(=O)n(C)c3ccccc3c2n1C	i	i	-6	-15	i	6.7*	49*	-23*
CN(CC(=O)Nc1cccc(F)c1)C(=O)Cc1n[nH]c(=O)c2ccccc12	i	i	-6	.	i	i	.	.
Cc1cccc(NC(=O)C(C)Sc2nnc(-c3cccnc3)o2)c1 (centres undefined)	i	.	2	.	.	.	.	.
O=C(N/N=C/c1ccc(O)c(Br)c1)c1cc2c(ccc3ccccc32)o1	i	i	-4	17	i	i	.	.
COc1ccc(C(CCNCc2ccc(OC(C)C)cc2)c2ccccc2OC)cc1 (centres undefined)	i	i	3	15	25*	6.7*	14*	i
Cc1ccc(NS(=O)(=O)c2ccc(C(=O)NCCN3CCOCC3)cc2)cc1	i	.	-1	.	.	.	.	.
Cc1nc2c(C)[n+](CC(=O)c3ccccc3)ccc2n1C	i	i	-5	20	i	i	44*	-38*
COc1ccccc1CNS(=O)(=O)c1ccc2c(c1)CC(C)N2C(=O)C1CC1 (centres undefined)	i	i	1	30	i	i	.	.
Cc1ccc(CNC(=O)C(=O)NCCC2CCCCN2S(=O)(=O)c2ccccc2)cc1 (centres undefined)	i	i	-3	.	i	8.5*	10	i
O=C(NC1CCCC1)C(c1ccc(F)cc1)N(C(=O)Cc1cccs1)c1ccc2c(c1)OCCO2 (centres undefined)	i	i	-4	36	i	i	.	.
COc1ccc(S(=O)(=O)N2CCCCCC2)cc1C(=O)N(C)CCOc1ccccc1	i	i	0	.	i	6.5*	27*	i
S=c1nccc(-c2ccc3c(c2)CCO3)[nH]1	i	i	4	-88	i	i	.	.
CSc1nc(SCC(=O)NC(c2ccccc2)c2ccccc2)c2c3c(sc2n1)CN(C)CC3	i	i	0	14	i	i	.	.
COc1ccc(NC(=O)Cn2nnc(C(=O)NCc3ccc(C)cc3)c2N)cc1Cl	i	i	-6	22	i	i	.	.
CCCCn1cnc2cc(NCc3ccncc3)ccc21	i	i	-7	-3	i	i	43*	-43*
CCc1ccc(-n2cc(-c3ccc(F)cc3)[n+]3c2SCCC3)cc1	i	i	-2	7	i	14*	82*	i
CN(C)CCSc1nnc2sc3ccccc3n12	i	i	-1	-27	i	6.6*	58*	-55*
Cc1cc(C(=O)NNC(=O)COc2c(C)cc(Br)cc2C)n[nH]1	i	i	2	41	i	i	.	.
Cc1c(C)c2ccc(OCc3ccc(C(=O)O)o3)c(C)c2oc1=O	i	i	-5	-8	i	7.8*	30*	-40*
OC(C#CCCN1CCCCC1)(c1ccccc1)C1CCCCC1 (centres undefined)	i	i	4	23	i	7.5*	18*	i
O=C(c1cnn(C(=O)c2cccc(S(=O)(=O)N3CCOCC3)c2)c1)c1ccccc1O	i	i	-1	24	i	i	.	.
